The values below come from PubChem BioAssay (NCI).

About 83,000 compounds went through this panel and 20% of them were active in at least one assay; those are over-represented in the sample as a whole.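 Step 1: grow cells in 96-well plates. Step 2: add test compound at a single concentration. Step 3: incubate 48 h. Step 4: record percent growth.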 Values without a mark were called inactive. Activity calls are given as the source filed them. Rule for the calls: active = growth percent below 10; inactive = the rest.

The first test deals with CCRF-CEM leukemia. Kind of test: NCI-60 one-dose screen, 48 h (100 = growth as untreated, 0 = no growth, -100 = all killed). The conditions noted are these: 10 µM unless noted.
Regarding `Cc1ccc2c(C3C(C#N)=C(N)Oc4cc5ccccc5cc43)cc(=O)oc2c1` (configuration not stated), the growth is 13%.

As to `Oc1ccc(Cl)cc1Sc1cc(Cl)ccc1O`, the growth was 96.7%.

Turning to `CCc1cccc(-c2ccccc2)c1`, the growth was 8.01% (active).

As for `CCCCNc1cc(C(=O)O)cc(S(N)(=O)=O)c1Oc1ccccc1`, the growth was 105%.

With `CC(C)Cn1cnc2c3ccccc3nc(NCn3nc(-c4cc(Cl)cc(Cl)c4Cl)oc3=S)c21`, the growth is 6.87% (active).

For `Clc1ccc2c(c1)nnn1c3ncccc3c(Br)c21`, the growth was 86.4%.

For `Cc1ccc(-c2nc3c(N=Nc4ccc(S(N)(=O)=O)cc4)c(N)nn3c(N)c2C#N)cc1`, the growth is 11.9%.

Consider `O=C(C[n+]1ccccc1Cl)c1ccc2c(c1)CCCC2`, for which the growth is 90.6%.

For `COC(=O)CCCNS(=O)(=O)c1cc(C(=O)Nc2ccc(NC(=O)c3cc(S(=O)(=O)NCCCC(=O)OC)c(O)c(O)c3O)cc2)c(O)c(O)c1O`, the growth is 58.6%.

In the case of `CC(NCCC(c1ccccc1)c1ccccc1)c1ccccc1` (configuration not stated), the growth was 48%.

Regarding `CC/C(=C(\CC)c1ccc(OCCN(CC)CC)cc1)c1ccc(OCCN(CC)CC)cc1`, the growth was 38.9%.

For the molecule `Cc1ccc(N(CC2=NCCN2)c2cccc(O)c2)cc1`, the growth was 98.5%.

`COc1ccc(C[C@H](N)C(=O)N[C@@H]2[C@@H](CO)OC(n3cnc4c(N(C)C)ncnc43)[C@@H]2O)cc1` (some centres not stated): the growth was -3.9% (active).

On to `CC1=C2C(=C[C@@](C)(CO)[C@@H]2OC(=O)N(C)CCN(C)C(=O)OC(C)(C)C)C(=O)[C@](C)(O)C12CC2`, for which the growth is 74.6%.

As to `CC(=O)N1N=C(CCC(=O)c2nc3ccc([N+](=O)[O-])cc3[nH]2)OC1c1ccc(O)cc1` (configuration not stated), the growth was 114%.

With `CC1CCc2cc(F)cc3c(=O)c(C(=O)O)cn1c23` (configuration not stated), the growth is 109%.

As for `OCCOCC(F)(F)F`, the growth is -0.0215% (active).

With `O=C(O)c1cn(C2CC2)c2cc(N3CCN(C(=O)CSc4nc(NS(=O)(=O)c5ccccc5)cc(=O)[nH]4)CC3)c(F)cc2c1=O`, the growth is 81%.

In the case of `CN(C)CC/C=C1\c2ccccc2Sc2ccc(Cl)cc21`, the growth is 59.4%.

Take `O=C(COc1ccc(Cl)cc1)N1CCN(Cc2ccc3c(c2)OCO3)CC1`: the growth is 97.4%.

In the case of `COc1cc(NS(=O)(=O)c2ccc(N)cc2)ncn1`, the growth is 105%.

Regarding `COC(OC)C1(c2ccccc2)NC(=O)NC1=O` (configuration not stated), the growth was 112%.

`CC(=O)Nc1ccc(OC(=O)c2ccccc2O)cc1`: the growth was 95.9%.

Consider `C=C1C(=O)O[C@H]2[C@H]1CC/C(COC(=O)c1cccc3ccccc13)=C\CC[C@@]1(C)O[C@@H]21`, for which the growth was -19% (active).

As for `COc1ccccc1S(=O)(=O)Nc1ccc2c3c(cc(-c4ccoc4)nc13)C(=O)N2C`, the growth is 76.5%.

As to `C=C1c2c(Cl)ccc(O)c2C(O)=C2C(=O)[C@]3(O)C(O)=C(C(N)=O)C(=O)[C@@H](N(C)C)[C@@H]3[C@@H](O)[C@H]12`, the growth is 4.46% (active).

Regarding `CN1C(=O)C2(SCC(C(=O)NCC(=O)OC(C)(C)C)N2C(=O)C2CCCCC2)c2ccccc21` (configuration not stated), the growth was 96.3%.

As for `COc1ccc(/C=C/C(=O)c2ccc(-n3cc(CN4CCN(c5cc6c(cc5F)c(=O)c(C(=O)O)cn6C5CC5)CC4)nn3)cc2)cc1OC`, the growth is 3.05% (active).

As for `O=C(Nc1ccc(Cl)c(Cl)c1)Nc1ccc(Cl)c([N+](=O)[O-])c1`, the growth is 1.21% (active).

As to `Cc1cc[n+](CCCC[n+]2ccc(C)cc2)cc1`, the growth is 91.7%.

Turning to `Cc1cn(C2CC(F)C(CO)O2)c(=O)[nH]c1=O` (configuration not stated), the growth is 80.7%.

On to `COc1cc2ncnc(Oc3ccc(NC(=O)Nc4ccc(C5(C#N)CCCC5)cc4)c4ccccc34)c2cc1OC`, for which the growth is 77.5%.

Regarding `COC(=O)Nc1nc2ccc(Sc3ccccc3)cc2[nH]1`, the growth is 10.7%.

In a further test the test system is MOLT-4 leukemia. The description is as above. The conditions noted are these: 10 µM unless noted.
As for `Cc1ccc2c(C3C(C#N)=C(N)Oc4cc5ccccc5cc43)cc(=O)oc2c1` (configuration not stated), the growth is 20.8%.

Consider `Oc1ccc(Cl)cc1Sc1cc(Cl)ccc1O`, for which the growth was 80.9%.

As to `CCc1cccc(-c2ccccc2)c1`, the growth is 88%.

Take `CCCCNc1cc(C(=O)O)cc(S(N)(=O)=O)c1Oc1ccccc1`: the growth is 110%.

With `CC(C)Cn1cnc2c3ccccc3nc(NCn3nc(-c4cc(Cl)cc(Cl)c4Cl)oc3=S)c21`, the growth was 20.4%.

Turning to `Clc1ccc2c(c1)nnn1c3ncccc3c(Br)c21`, the growth was 115%.

For the molecule `Cc1ccc(-c2nc3c(N=Nc4ccc(S(N)(=O)=O)cc4)c(N)nn3c(N)c2C#N)cc1`, the growth is 3.58% (active).

As for `O=C(C[n+]1ccccc1Cl)c1ccc2c(c1)CCCC2`, the growth is 73.6%.

For the molecule `CCN(CC)c1ccc(C2CC(c3cc(OC)c(OC)c(OC)c3)=NN2)cc1` (configuration not stated), the growth is 7.4% (active).

Take `COC(=O)CCCNS(=O)(=O)c1cc(C(=O)Nc2ccc(NC(=O)c3cc(S(=O)(=O)NCCCC(=O)OC)c(O)c(O)c3O)cc2)c(O)c(O)c1O`: the growth is 87.6%.

In the case of `CC(NCCC(c1ccccc1)c1ccccc1)c1ccccc1` (configuration not stated), the growth is 17.8%.

Turning to `CC/C(=C(\CC)c1ccc(OCCN(CC)CC)cc1)c1ccc(OCCN(CC)CC)cc1`, the growth was 42.6%.

As to `Cc1ccc(N(CC2=NCCN2)c2cccc(O)c2)cc1`, the growth is 97.7%.

Regarding `COc1ccc(C[C@H](N)C(=O)N[C@@H]2[C@@H](CO)OC(n3cnc4c(N(C)C)ncnc43)[C@@H]2O)cc1` (some centres not stated), the growth is -22.3% (active).

Consider `CC1=C2C(=C[C@@](C)(CO)[C@@H]2OC(=O)N(C)CCN(C)C(=O)OC(C)(C)C)C(=O)[C@](C)(O)C12CC2`, for which the growth is 89.7%.

`CC1CCc2cc(F)cc3c(=O)c(C(=O)O)cn1c23` (configuration not stated): the growth is 97.3%.

Take `CN(C)CC/C=C1\c2ccccc2Sc2ccc(Cl)cc21`: the growth was 44.8%.

For the molecule `O=C(COc1ccc(Cl)cc1)N1CCN(Cc2ccc3c(c2)OCO3)CC1`, the growth was 100%.

On to `COc1cc(NS(=O)(=O)c2ccc(N)cc2)ncn1`, for which the growth was 99.6%.

With `COC(OC)C1(c2ccccc2)NC(=O)NC1=O` (configuration not stated), the growth was 89.1%.

On to `CC(=O)Nc1ccc(OC(=O)c2ccccc2O)cc1`, for which the growth is 96.2%.

On to `COc1cccc(C2CC(c3cc(OC)c(OC)c(OC)c3)=NN2)c1` (configuration not stated), for which the growth is 81.2%.

With `COc1cc(C(=O)N2CCN(C(=O)c3cc(OC)c(OCc4ccccc4)cc3N)CC2)c(N)cc1OCc1ccccc1`, the growth is 101%.

Consider `COc1cc2c(cc1OCCCCC(=O)Nc1ccc(-c3nc4ccccc4s3)cc1)N=C[C@@H]1CCCN1C2=O`, for which the growth is -31.7% (active).

`C=C1C(=O)O[C@H]2[C@H]1CC/C(COC(=O)c1cccc3ccccc13)=C\CC[C@@]1(C)O[C@@H]21`: the growth is -15.1% (active).

As for `COc1ccccc1S(=O)(=O)Nc1ccc2c3c(cc(-c4ccoc4)nc13)C(=O)N2C`, the growth is 75.8%.

On to `C=C1c2c(Cl)ccc(O)c2C(O)=C2C(=O)[C@]3(O)C(O)=C(C(N)=O)C(=O)[C@@H](N(C)C)[C@@H]3[C@@H](O)[C@H]12`, for which the growth was -11.5% (active).

Consider `CN1C(=O)C2(SCC(C(=O)NCC(=O)OC(C)(C)C)N2C(=O)C2CCCCC2)c2ccccc21` (configuration not stated), for which the growth is 92.6%.

For `COc1ccc(/C=C/C(=O)c2ccc(-n3cc(CN4CCN(c5cc6c(cc5F)c(=O)c(C(=O)O)cn6C5CC5)CC4)nn3)cc2)cc1OC`, the growth was 10.5%.

With `O=C(Nc1ccc(Cl)c(Cl)c1)Nc1ccc(Cl)c([N+](=O)[O-])c1`, the growth is -30.9% (active).

As for `Cc1cc[n+](CCCC[n+]2ccc(C)cc2)cc1`, the growth is 91.1%.

For `Cc1cn(C2CC(F)C(CO)O2)c(=O)[nH]c1=O` (configuration not stated), the growth is 57%.

Regarding `COc1cc2ncnc(Oc3ccc(NC(=O)Nc4ccc(C5(C#N)CCCC5)cc4)c4ccccc34)c2cc1OC`, the growth was 60.9%.

Regarding `COC(=O)Nc1nc2ccc(Sc3ccccc3)cc2[nH]1`, the growth is 14.6%.
